# Assay results published in PubChem BioAssay AID524 (The Scripps Research Institute Molecular Screening Center, 2006).
# The whole screen tested about 65,000 compounds, of which about 95 (0.1%) were called active. Only a selection was taken, and actives are over-represented in it overall. Values without a mark were called inactive.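 Rule for the calls: active = inhibition above the screen-wide mean inhibition plus 3 SD (cut at about 21% in these data); inactive = the rest.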
# Molecular target: cAMP-dependent protein kinase catalytic subunit alpha (Homo sapiens) (UniProt P17612)
# Test: inhibitors of human PKA kinase activity, primary screen, biochemical, ATP-depletion luminescence, Kemptide substrate (AID 524)
# Settings: PKA Kemptide phosphorylation, Kinase-Glo ATP luminescence; at 6 µM; active compounds read high
row,Compound,inhibition
1,CCOC(=O)c1c(NC(=O)CSc2nnc(C)c(=O)[nH]2)sc2c1CCC2,0.8%
2,CCn1c(SCC(=O)Nc2cccc(F)c2)nnc1-c1cc2cc(Br)ccc2o1,10.1%
3,CC(=O)Oc1ccc(C(=O)Nc2nccs2)cc1,-2.3%
4,COc1ccc2c(c1)OC(O)(C(F)(F)C(F)F)CC2=O (centres undefined),4.1%
5,Cc1ccccc1-n1c(SCC(=O)NCc2cccs2)nnc1-c1ccncc1,11.7%
6,Cc1cccc(OCc2nnc(SCc3nc4cc(C(F)(F)F)ccc4c(=O)[nH]3)o2)c1,3.4%
7,CCC(C)n1[nH]c(=O)cc1N (centres undefined),-5.4%
8,COc1ccc(OC)c2sc(NC(=O)C3COc4ccccc4O3)nc12 (centres undefined),5.1%
9,N#C/C=C1\Sc2ccccc2C(=O)N1CC(=O)N1CCN(S(=O)(=O)c2ccccc2)CC1,6.8%
10,O=c1c2ccccc2[nH]c(=S)n1CCN1CCC(=C(c2ccc(F)cc2)c2ccc(F)cc2)CC1,-4.7%
11,O=C1NC(c2cc3c(cc2Cl)OCO3)Oc2ccccc21 (centres undefined),-12.4%
12,CCOC(=O)CN1C(=O)C(O)(CC(=O)c2ccccn2)c2ccccc21 (centres undefined),10.4%
13,Cc1ccccc1-n1nnc2c(=O)oc3ccccc3c21,7.5%
14,O=C(CSc1nnc(-c2ccoc2)o1)N1CCOCC1,-16.1%
15,Cc1ccc(C)c(NC(=O)CSc2nnc(Cc3cccn3C)n2-c2ccc(F)cc2)c1,7.2%
16,COC(=O)C(C)N(C#N)c1nc(C)nc(C)n1 (centres undefined),-1.3%
17,CCOCC(=O)Nc1cc(OC)c(Cl)cc1OC,5.6%
18,c1ccc(CCc2nc(-c3ccncc3)no2)cc1,6.7%
19,COc1ccc2[nH]c(=O)c(CN(Cc3nnnn3CCc3ccccc3)CC3CCCO3)cc2c1 (centres undefined),-2.5%
20,CCCCn1c(SCC(=O)N2CCC(C(=O)OCC)CC2)nc2cc(S(N)(=O)=O)ccc21,2.4%
21,Cc1nc(N2CCN(c3ncccn3)CC2)c2oc3ccccc3c2n1,8.8%
22,CC(=O)NC1CC2CCCC(C1)N2CC(=O)Nc1ccccc1 (centres undefined),6%
23,CS(=O)(=O)N(CC(=O)N1CCOCC1)c1ccc2c3c(cccc13)CC2,10.1%
24,CCCCCCn1c(SCC(=O)c2ccccc2)nc2c1c(=O)[nH]c(=O)n2C,7.8%
25,O=C(Nc1cnccn1)c1cccnc1,9%

row,Compound,inhibition
1,COc1cccc2cc(C(C)N(CCCN3CCOCC3)C(=O)Nc3ccc(Cl)cc3)oc12 (centres undefined),0.5%
2,CCOc1ccccc1Oc1cn[nH]c1-c1ccc(OC)cc1O,-1.5%
3,COc1ccccc1N1CCN(C(=O)c2cn(-c3ccccc3)nc2-c2cccnc2)CC1,-9.3%
4,O=C(CN1CCN(C2CCCCC2)CC1)Nc1ccccc1N1CCCCC1,1.9%
5,CCOC(=O)C(CC)Sc1ncnc2c1nnn2-c1ccc(F)cc1 (centres undefined),11.3%
6,CCn1c(=O)cc(OCC(=O)NCCCN2CCN(c3cccc(Cl)c3)CC2)c2ccccc21,9.2%
7,CCOc1ccccc1Nc1nnc(SCc2ccc(C(=O)OC)o2)s1,4.4%
8,COc1cccc(N2CC(C(=O)Nc3c(C)cccc3C)CC2=O)c1 (centres undefined),4.7%
9,CN1CCc2c(sc3c2c(NCc2ccco2)nc2nnnn23)C1,4.3%
10,Nc1nnc(SCCN2C(=O)c3ccccc3S2(=O)=O)s1,6.6%
11,O=C1c2ccccc2C(=O)N1c1ccccc1S(=O)C(F)(F)F (centres undefined),-0.9%
12,Brc1cccc(-c2nnc3n2CCC3)c1,0.9%
13,CCOC(=O)C1CCN(C(=O)Cn2cc(C#N)c3ccccc32)CC1,4.3%
14,COC(=O)c1nc(NC(=O)c2ccc(Cl)cc2)n[nH]1,5%
15,COc1cc2[nH]c(=S)n(Cc3ccc(C)o3)c(=O)c2cc1OC,1.2%
16,CC(C)N(C(=O)Cn1c(SCC(=O)N2CCN(c3ccccc3)CC2)nc2ccccc21)C(C)C,7.5%
17,Cn1c(=O)[nH]c(=O)c2c1nc(CN1CCN(c3ccccc3F)CC1)n2CCc1ccccc1,1.4%
18,Nc1nc(SCCOc2ccccc2)n[nH]1,11.5%
19,O=C(O)COc1nsnc1N1CCOCC1,-0.4%
20,COc1ccc(C)c2sc(=NC(=O)c3ccc(C#N)cc3)n(C)c12,3.2%
21,CN(C)S(=O)(=O)c1ccc(Oc2ccc(S(=O)(=O)N(C)C)cc2)cc1,9%
22,O/N=C(\c1ccc2c(c1)OCCO2)C1CCCCC1,-0.4%
23,CCOC(=O)C1CCN(C(=O)C2CCN(S(=O)(=O)CC)CC2)CC1,0.3%
24,CN1C(=O)c2ccccc2C(C(=O)NCCCN2CCCC2)C1c1c[nH]c2ccccc12 (centres undefined),2.4%
25,c1ccc(CCn2nnnc2CN2CCN(C3CCCC3)CC2)cc1,-3.2%

row,Compound,inhibition
1,O=C(Nc1ccc(S(=O)(=O)N2CCCC2)cc1Cl)C1=COCCO1,-4.1%
2,CCCCCN(C(=O)NC(=O)Nc1ccccc1OC)S(C)(=O)=O,8.1%
3,CC(C)CNS(=O)(=O)c1ccc(OCC(=O)Nc2ccc3c(c2)OCO3)c(Cl)c1,4.9%
4,CCc1cc(Br)ccc1NC(=O)C1CCCO1 (centres undefined),12.3%
5,Cc1cc(/C=N/n2cnnc2)c(C)n1-c1cccc(C(=O)O)c1,7.1%
6,Cn1c(=NC(=O)c2cnccn2)sc2ccccc21,5%
7,Cc1ccn2cc(C(=O)NC3CCN(Cc4ccccc4)CC3)nc2c1,4.5%
8,Fc1ccccc1OCCCCn1cncn1,2.8%
9,COc1cc(-n2c(C)nc3cc(C(=O)NCc4ccco4)ccc32)cc(OC)c1OC,5.2%
10,COC(=O)CCSc1nccn1Cc1ccccc1,1.3%
11,O=C(COC(=O)c1ccc2c(c1)OCCO2)NCc1ccccc1,5.2%
12,CSc1ccc(NC(=O)N2CC(C)OC(C)C2)cc1 (centres undefined),10.1%
13,O=C(NCc1ccc(Cl)cc1)c1cc2c(nc3sccn32)s1,2.8%
14,CCOC(=O)N1CCN(CC(=O)c2c(C)[nH]c3ccccc23)CC1,-3.4%
15,CC(=O)Nc1ccc(-c2cn3cccnc3n2)cc1,3.9%
16,CCN(CC)CCN1C(=O)C(=O)/C(=C(/O)c2ccccc2)C1c1ccccc1F (centres undefined),-5.4%
17,CCCc1nc2ccccc2c(=O)n1NC(=O)c1c(O)c2ccccc2[nH]c1=O,7.9%
18,CCOC(=O)c1ccc(N2C(=O)CC(Sc3nc(O)c(CC)c(=O)[nH]3)C2=O)cc1 (centres undefined),7.3%
19,CCOc1cc(/C=N/n2cnnc2)c(Br)cc1O,6.7%
20,O=C(CSc1nc2ncccc2[nH]1)Nc1ccc2c(c1)OCCO2,-9.5%
21,CCOc1ncccc1C(=O)OCc1cn2cc(Cl)ccc2n1,8.2%
22,CC1(C)CC(=O)C(C=NCc2cccnc2)=C(O)C1,7%
23,O=C(O)Cc1ccc(NC(=O)C2CCCCC2C(=O)O)cc1 (centres undefined),9.2%
24,O=C(Cn1nnc(-c2ccc(CN3CCOCC3)cc2)n1)NC1CCCCC1,10.1%
25,Cc1cc(C)cc(NC(=O)C2CCN(c3nc(C)cc(C)n3)CC2)c1,6.7%

row,Compound,inhibition
1,CN(C(=O)COc1ccccc1)c1nnc(-c2ccncc2)s1,29.1% (active)
2,CCN(Cc1ccncc1)C(=O)c1cccc(S(=O)(=O)N2CCOCC2)c1,-8.8%
3,CC(=O)Cc1nsc(NC(=O)c2ccc(COc3ccc(C)cc3)o2)n1,11.4%
4,COCCCNC(=O)c1ccc(CNS(=O)(=O)c2ccc(NC(C)=O)cc2)cc1,-2.5%
5,CC(=O)c1cc2c(cc1N)OCO2,1.2%
6,O=c1c2ccccc2nnn1CSc1nc2sc3c(c2c(=O)n1CC1CCCO1)CCC3 (centres undefined),6.1%
7,Cc1nc(SC(C)C)[nH]c(=O)c1Cc1ccccc1,5.4%
8,CN(CCc1ccccn1)S(=O)(=O)c1ccc2c3c(cccc13)C(=O)N2,4.5%
9,CCCCOc1ccccc1/C=c1/sc2nc(-c3oc4ccccc4c3C)nn2c1=O,2%
10,COc1ccc(-c2cc3ccc(OCc4nn[nH]n4)cc3oc2=O)cc1,6.3%
11,CC(=O)Nc1cccc(NC(=O)c2c(-c3ccccc3)noc2C)c1,-5.3%
12,COc1cc(C2C3C(=O)N(c4ccccc4)C(=O)C3ON2c2ccccc2)ccc1O (centres undefined),4.7%
13,CC(=O)Nc1ccc(S(=O)(=O)NCCc2ccccc2)cc1,2.1%
14,COc1ccc(OC)c2[nH]c(=O)c(CCNC(=O)C(C)(C)C)cc12,2.9%
15,COc1ccc(NC(=O)c2c(C)oc3c2CCCC3)cc1,4.6%
16,O=C(C1CC1)N1CCN=C1SCc1ccc(Cl)cc1,6.8%
17,COc1ccc(CN2CC(C(=O)NCCN3CCN(c4ccccc4F)CC3)CC2=O)cc1 (centres undefined),-0.3%
18,CN1C(=O)CC(N2CCN(c3ccccn3)CC2)C1=O (centres undefined),0.2%
19,CC(=O)Nc1cc2ccc(OC(C)=O)cc2oc1=O,5.7%
20,COc1ccccc1Cn1c(=S)[nH]c2cc(C(=O)N3CCN(C)CC3)ccc2c1=O,4.3%
21,COc1ccc2nc(NC(=O)c3ccc(Br)s3)sc2c1,-4.9%
22,Cc1ccc(Cc2cncc(O)c2)cc1S(=O)(=O)O,-3.1%
23,CC1CCCCC1NC(=O)CSc1nnc(N)s1 (centres undefined),5.7%
24,O=C(Nc1nc(-c2ccncc2)cs1)C1COc2ccccc2O1 (centres undefined),103% (active)
